# From PubChem BioAssay AID1508600 (Functional Genomics Laboratory (NCATS/FGL), 2020)
# In all, about 53,000 sequences went through this assay and about 3,700 (7%) were called active. This excerpt belongs to a sample that is enriched for actives. A number with no mark means an inactive call.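 Rule for the calls: active = gene knockdowns whose robust z-score for IL-1 alpha signal is at least 2 or at most -2, so actives lie on both sides; inactive = the rest.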
# Assay: Components of the Cytosolic LPS Sensing Pathway: Gene Identification via Genome-wide siRNA Screen;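 note: robust z of the log signal after scaling to non-targeting control siRNA wells of the plate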
# Details: RAW264.7 macrophages, IL-1a HTRF, actives lie on both sides, screened at 100 nM (by protocol), cells primed 5 h with Pam3CSK4 first
# How it was run: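 RAW264.7; siRNA 100 nM final, RNAiMAX, 48h 37 degrees C; Pam3CSK4 5 h; LipidA + TransIT-TKO 24 h; IL-1a HTRF; CellTiter-Glo viability; robust z vs negative-control median.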
row,Sequence,z-score
1,GGGCUGUCUAAGAAUGCAATT against Nlrp14,-2.08 (active)
2,GCUUUCAUAGAAUCUUGGCTT against Rnf24,0.709
3,GCUUUUCGGAGCUCUAUAUTT against Sipa1,-2.23 (active)
4,GGGAUCUAAAGGCUGAAAATT against Mark4,-0.291
5,GGACUGCCUUAUGCUACGATT against Setd5,-0.44
6,GGCAUCUCUGAGUUACAUUTT against Snu13,0.695
7,GGAAUAAAGUGUUGUGUCATT against Wfdc15b,-0.118
8,GGAAAUCAGAAGAAGAACATT against Hars,2.67 (active)
9,GGAAAGACAAAGAACUCUATT against Ssu72,-0.535
10,GCCCUUAAAACAUAACCACTT against Fgf9,0.615
11,GGUGUGUGGUGUUAAAAAATT against Mybph,-0.81
12,GGUUUUCCCACAUGUCAGATT against Zmat5,0.805
13,GCUACUGCACAAAGUUACGTT against Ankrd36,-0.0351
14,GGUUUGAAGAUGAUGCCUCTT against Nfkbil1,-0.848
15,GCAGCGAGGUUAUCAGUAATT against Sox8,-0.554
16,GGAAGACAUAUUUCAACAGTT against Ehhadh,-1.37
17,CCAGGAUCAUUCUUCUGAATT against Chrna7,-0.563
18,GGCAGGCAGAAGGCUUUUUTT against Olfr228,1.07
19,GGACCCAUUGGUCAUCAUATT against Tent5b,0.18
20,ACUUCGUAAAAGAGCACAATT against Platr25,1.02
21,CCAGGACCUUAUCAGGUUUTT against Idh2,2.44 (active)
22,GCAUCUAACUACUUGGGCCTT against Hhip,1.18

row,Sequence,z-score
1,GGAAGCCAUUAUACAUGACTT against Uvrag,-0.261
2,GGUACCAUAUCUGUGAACATT against Nrxn3,-1.25
3,CGUUAAUUGCCCUCAAAGATT against Spon1,1.03
4,GGCUUCCUAUCUGAUUACUTT against Acsl4,0.498
5,GGGAUAGCAAGACUUUCACTT against C5ar1,0.194
6,GGACAGCAGUUUUUACUAGTT against Mllt10,0.907
7,GGCAGGUGUUAAGGCUUCATT against Tas2r117,0.873
8,GGCAAGAAGGACAAUGAGUTT against Mb21d2,-2.82 (active)
9,GGAAGACAUAUUAACUACUTT against Gpr37,0.544
10,GGCUACAUUGUCUCAUUGUTT against Opn1mw,-0.59
11,GGCUCUCAAUGAUCAUCAUTT against Aldob,-0.423
12,GGCAGAAGAAGAGUUCAACTT against Atp6v1e1,-1.1
13,CGAUUCUUUAGGAACUUUGTT against Pak7,-0.0771
14,GGUCAUUGUCAAAGUCAAGTT against Nutm1,2.4 (active)
15,CGGGCUGAUUCAACUGGUGTT against Kif1b,3.64 (active)
16,CGGACUCUGUGUUCUUAGATT against Alg3,2.68 (active)
17,CCAAAUAUCCGGCCAUGACTT against Lgals6,-0.877
18,GGUGGAACUCGUCAAUAGCTT against Vat1,0.269
19,GGAUCUCGCUGGCAAUAAUTT against Gpr45,-0.222
20,GGCUUACGAUGAAAAUAAATT against Lca5,-1.94
21,GGUGUUUUGUGAAUUGAAATT against Leprotl1,-1.05
22,GCUUCACAUGAAGCAACCUTT against Fam149b,-0.102

row,Sequence,z-score
1,GCUAUAGAUUGGCUUUAUGTT against Depdc1a,0.727
2,GCCUUGUCUUCCUUCAGUGTT against Sprr2a1,-0.172
3,CCCAUAUUAAUUAUGGCGUTT against Hadha,-0.189
4,GAACAACAACAGACAAGUGTT against Cxcl12,-0.65
5,GGUGACUACUACAGGAAACTT against Hps1,2.3 (active)
6,CCGGGUCAGGACAAUUCAUTT against Hsd17b1,1.87
7,CCAUUCUUAGUUCACUAUATT against Rgcc,-2.55 (active)
8,CCUGCUAAGAGAGUACUAUTT against Pglyrp2,1.51
9,CUCACAAGUCAAAGCCUACTT against Zfp182,0.121
10,GGGAUAAUAAUGUUGAUUGTT against Mrc1,-0.152
11,GGACAUUGAGAACAUUAUCTT against Caln1,-1.14
12,GGGUCACGGGAACUCAAAATT against Mlf1,-0.608
13,GCUAUUGACAUAAUGAGGCTT against Nfe2l3,-1.41
14,CCAAGUUCAUUCUUUUUGCTT against Cobll1,1.2
15,CCACUGAAGGAAGUUCGCUTT against Amer2,0.21
16,GGCCAGGAGAUUCCUAUGATT against Shisa4,-0.304
17,CCCUGAGAUAGGCAAUGUGTT against Tceanc2,-1.57
18,GGUCUUAAAGCAUGAGAAGTT against Med8,0.541
19,CCCAGUUGACAGGAGACCATT against Hps6,1.13
20,GACCUUUCUCUUCUUGGCUTT against Olfr434,-2.1 (active)
21,GGAGACUGUCAUGGCUGUGTT against Olfr397,-1.84
22,GGAAUCAUCUUCAUUGACCTT against Agpat1,0.0827

row,Sequence,z-score
1,GGGACAAAAGCAAUCAAACTT against H2-M11,2.06 (active)
2,GGCUUUGAUCAGCAUGAGCTT against Pak4,-2.07 (active)
3,GGAUUAUGAUUUGCCUGAUTT against 4932414N04Rik,1.05
4,CCCAGCAGGCCAUAUUAGUTT against Cks1b,0.377
5,GGUGGUGAGAUAGAGAAAUTT against C1qc,-0.115
6,CCAAAUCUCUCAAUUUAGGTT against Taf9b,0.265
7,GGAGAUCAGCAGUUCAUUUTT against Csprs,-1.66
8,GGCGACAGCGUAAAAGUACTT against Lyst,-0.347
9,CGUAUACUGUGAUUGAUAUTT against Lcn5,-0.647
10,GCAAAGGCCAAAUAUGAGGTT against Dbil5,-2.71 (active)
11,GCUGUGUAUGUAUUUCAUGTT against Rnf128,0.549
12,GGUGACUUCCACUCUAACUTT against Sohlh2,-2.57 (active)
13,GGAACAGCUGACCUACUUUTT against Ahi1,1.08
14,GCAAAACUUGGAACGAUUUTT against Ddx1,0.153
15,GGCCGUUUCCUACCUCAUGTT against Cckbr,-1.09
16,CGCGGAGUUUCGAAGUGUCTT against Drd4,3.64 (active)
17,GGAGAGAGAUGCCCAAAUCTT against Zfp507,-0.362
18,UCGGCCAUGUAGUAUGGGATT against Xlr3a,0.42
19,GCUCAGAAUAUCACAUCAATT against Ppm1b,-1.59
20,GGAAACUUUUGGAAGACUATT against Jmjd6,2.02 (active)
21,GCAUCAGGCCCGUUCAGAATT against Ddx4,3.23 (active)
22,GGACUUAAAACAGAAAGCATT against Haus1,-2.79 (active)

row,Sequence,z-score
1,GCAAGUCGAGGUAGAUUGCTT against Rap1a,0.515
2,GGCAACAAAAAAAUCCCAATT against Cd160,-0.647
3,GGAAGACACAUUUUUCCAUTT against Serpinb9e,0.733
4,GGAUGUGGCUGCUUUGAAGTT against Mettl27,-1.38
5,GGUUCUUAACCUCAGCAGUTT against Omg,-0.541
6,GCUAGGUUGGAUAUAUAUGTT against Mypn,-0.0247
7,GUGGUUGAACGGGAAUUUGTT against Gm11487,0.542
8,GCCAUGACUAUGUUUUCCGTT against St6galnac1,-0.578
9,GGUACACUAUGAGGUCUGCTT against Traf2,2.07 (active)
10,GGCUUAUGUCACCAACUUGTT against Pxdc1,-0.533
11,GGUGUUCGUCAUAUGGAAUTT against Tex46,3.71 (active)
12,GAUGCUAGUGAACCUCAUGTT against Olfr1020,-0.765
13,GGCCUCUUACAAAGUGAGATT against Supt7l,-0.265
14,UGAUAUCGGAACAGAGAUGTT against Tbx15,-0.467
15,GGAUCUGAAGGAAUACUUUTT against Lmf1,1.69
16,GGCCAAAGUGGUGUGUUUCTT against Mta1,2.46 (active)
17,GCCCAGUACUCCGCUUACATT against Bhlhe23,-2.03 (active)
18,GGAUGAAGAACCACUCAAATT against Ankzf1,-1.06
19,GGCUUGUGAAUGGAAAUAATT against Hsp90aa1,-0.416
20,GGCUCUGAAAAUUGAACACTT against Cep83,0.0736
